Experimental data from PubChem BioAssay (NCI).
About 79,000 compounds went through this panel and 15% of them were active in at least one assay; those are over-represented in the sample as a whole. Activity calls are given as the source filed them. Cut-off read from the data, not from the text of the source: active = growth inhibition above about 70%; inactive = the rest.

Test: NCI Yeast Anticancer Drug Screen. Data for the rad50 strain (AID 155);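 note: 0% = growth of vehicle-only cultures of the same strain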
Details: S. cerevisiae rad50 strain growth inhibition; at 50.0 µM; hits give high values
How it was run: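 Yeast carrying a defined DNA repair defect were exposed to test compounds, and growth was compared with vehicle-treated controls to give percent inhibition.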

Row | Structure (SMILES) | growth inhibition
1 | CC(C)=CCNc1nc(Cl)nc2nc[nH]c12 | -28.1% (inactive)
2 | CCCCC(N)=O | -21.9% (inactive)
3 | O=C1C2C(C(=O)N1c1cccc3ccccc13)C1(Cl)C(Cl)=C(Cl)C2(Cl)C1(Cl)Cl (stereo not given) | 91% (active)
4 | COc1ccc(NC(=O)CCC(=O)CC(=O)c2ccc(C)cc2)cc1 | -18.6% (inactive)
5 | Cc1cc(=O)[nH]c(=O)[nH]1 | 5.85% (inactive)

Test: NCI Yeast Anticancer Drug Screen. Data for the mec2-1 strain (AID 157)
Details: S. cerevisiae mec2-1 strain, at 50.0 µM, hits give high values
How it was run: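 Compounds were applied to mec2-1 yeast cells. Their growth was then compared with that of vehicle-treated cultures to give growth inhibition.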

Row | Structure (SMILES) | growth inhibition
6 | CCN(CC)C(=N)N | -1.55% (inactive)
7 | Cc1ccc(-n2nnc(-c3ccc(Cl)c(Cl)c3)n2)cc1 | -40.8% (inactive)
8 | CN(C)C(=O)NC(=S)N(C)C | -10.3% (inactive)
9 | CCOC(=O)C1=CC(C)(C(=O)OCC)Nc2c(nc(N)[nH]c2=O)N1 (stereo not given) | -12.9% (inactive)
10 | Cc1cc(Br)c(NC(=O)c2csnn2)c(Br)c1 | -13.6% (inactive)
11 | COc1ccc(COC(=O)Oc2ccc(Cl)cc2)cc1OC | 63.3% (inactive)
12 | S=C1Cc2c([nH]c3ccccc23)-c2ccccc2N1 | 26.6% (inactive)
13 | Cc1cc(N(CCC#N)CCC#N)ccc1/C=C/C(=O)Nc1cccc(Cl)c1 | 4.6% (inactive)
14 | O=C(C(=O)N1CCc2ccccc21)c1c[nH]c2ccccc12 | 2% (inactive)
15 | Clc1ccc2c(Cl)ncnc2c1I | -13.8% (inactive)
16 | C=CCC12CC(C)OC1=Nc1ccccc1NC2=O (stereo not given) | -1.85% (inactive)
17 | O=C1c2ccccc2C(=O)N1N1C(=O)C2C3CCC(O3)C2C1=O (stereo not given) | 0.4% (inactive)
18 | CCOC(=O)c1cn(C2OC(COC(=O)c3ccccc3)C(OC(=O)c3ccccc3)C2OC(=O)c2ccccc2)c(=O)nc1N (stereo not given) | -12.2% (inactive)
19 | O=[N+]([O-])c1cc(O)ccc1O | 5.45% (inactive)
20 | CC1=CC2N(C=C1)C(c1cccc([N+](=O)[O-])c1)=NON2c1cc(C)ccn1 (stereo not given) | 0.95% (inactive)
21 | Oc1c(Cl)c(Cl)c(O)c2ccccc12 | -0.95% (inactive)
22 | CCOC(=O)c1c(-c2ccccc2)c(-c2ccccc2)cn1C | -7.45% (inactive)
23 | C1#CCSCC#CCSC1 | 3.4% (inactive)
24 | COc1cc(CN2CCN(CCO)CC2)c(O)c(CN2CCN(CCO)CC2)c1 | 1.55% (inactive)
25 | Cc1ccncc1.[O]=[Ge].[O]=[Ge].[O]=[Ge].[O]=[Ge].[O]=[Ge].[O]=[Ge][OH].[O]=[Ge][OH] | -35.4% (inactive)

Row | Structure (SMILES) | growth inhibition
26 | N#CCOS(=O)(=O)O | 0.45% (inactive)
27 | CC1=NN(c2cc(S(=O)(=O)O)ccc2Cl)C(=O)C1N=Nc1ccccc1 (stereo not given) | -26.2% (inactive)
28 | CN1NC(=O)CC1c1ccccc1 (stereo not given) | -3.65% (inactive)
29 | C/C(CCc1cnc2ccccc2c1)=N/NC(N)=O | 27.5% (inactive)
30 | N#Cc1ccc(OCCCCCOc2ccc(C#N)cc2I)c(I)c1 | -2.05% (inactive)
31 | OC1(c2ccccc2)c2ccccc2Oc2cc(Cl)ccc21 (stereo not given) | -0.85% (inactive)
32 | C=CCOC(=O)c1c(Cl)c(Cl)c(Cl)c(Cl)c1C(=O)O | 7.85% (inactive)
33 | CC1COC(C(=O)O)(c2ccccc2)O1 (stereo not given) | -3.55% (inactive)
34 | CCOC(=O)c1ccc(=O)n2c1[nH]c1ccccc12 | -5.65% (inactive)
35 | CCO/C=N/c1oc(-c2ccccc2)nc1C#N | 4.95% (inactive)
36 | CCCCCCCCCCCCn1[nH]c(C)c(C(=S)SCCCCCCCC)c1=O | 1.05% (inactive)
37 | O=C(Nc1ccc(C(=O)O)cc1)Nc1nccs1 | 6.5% (inactive)
38 | COC(=O)C(C(=O)C(=O)NC1=C(Cl)C(=O)c2ccccc2C1=O)c1csc(-n2nc(-c3ccccc3)cc2-c2ccccc2)n1 (stereo not given) | -26.6% (inactive)
39 | CCOC(=O)NC(CCl)NC(=O)OCC | -5.6% (inactive)
40 | COCn1cnc2c(ccn2C2OC(CO)C(O)C2O)c1=O (stereo not given) | 0% (inactive)
41 | CC(C)=CCNc1nc(Cl)nc2nc[nH]c12 | -8% (inactive)
42 | CCCCC(N)=O | -9.05% (inactive)
43 | O=C1C2C(C(=O)N1c1cccc3ccccc13)C1(Cl)C(Cl)=C(Cl)C2(Cl)C1(Cl)Cl (stereo not given) | 93.7% (active)
44 | COc1ccc(NC(=O)CCC(=O)CC(=O)c2ccc(C)cc2)cc1 | 31.1% (inactive)
45 | Cc1cc(=O)[nH]c(=O)[nH]1 | -7.55% (inactive)

Test: NCI Yeast Anticancer Drug Screen. Data for the sgs1 mgt1 strain (AID 161);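 note: 0% = growth of cultures given vehicle only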
Details: S. cerevisiae sgs1 mgt1 strain, at 50.0 µM, hits give high values
How it was run: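 Compounds are added to genetically altered yeast, and growth is compared with cultures given vehicle alone to give percent inhibition.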

Row | Structure (SMILES) | growth inhibition
46 | CCN(CC)C(=N)N | -27.2% (inactive)
47 | Cc1ccc(-n2nnc(-c3ccc(Cl)c(Cl)c3)n2)cc1 | -4.45% (inactive)
48 | CN(C)C(=O)NC(=S)N(C)C | -9.85% (inactive)
49 | CCOC(=O)C1=CC(C)(C(=O)OCC)Nc2c(nc(N)[nH]c2=O)N1 (stereo not given) | -8.35% (inactive)
50 | Cc1cc(Br)c(NC(=O)c2csnn2)c(Br)c1 | -13.6% (inactive)
51 | COc1ccc(COC(=O)Oc2ccc(Cl)cc2)cc1OC | 50.7% (inactive)
52 | S=C1Cc2c([nH]c3ccccc23)-c2ccccc2N1 | -8.85% (inactive)
53 | Cc1cc(N(CCC#N)CCC#N)ccc1/C=C/C(=O)Nc1cccc(Cl)c1 | 3.55% (inactive)
54 | O=C(C(=O)N1CCc2ccccc21)c1c[nH]c2ccccc12 | -11.8% (inactive)
55 | Clc1ccc2c(Cl)ncnc2c1I | 28.9% (inactive)
56 | C=CCC12CC(C)OC1=Nc1ccccc1NC2=O (stereo not given) | -18.2% (inactive)
57 | O=C1c2ccccc2C(=O)N1N1C(=O)C2C3CCC(O3)C2C1=O (stereo not given) | 12.9% (inactive)
58 | CCOC(=O)c1cn(C2OC(COC(=O)c3ccccc3)C(OC(=O)c3ccccc3)C2OC(=O)c2ccccc2)c(=O)nc1N (stereo not given) | 18% (inactive)
59 | O=[N+]([O-])c1cc(O)ccc1O | 0% (inactive)
60 | CC1=CC2N(C=C1)C(c1cccc([N+](=O)[O-])c1)=NON2c1cc(C)ccn1 (stereo not given) | 6.85% (inactive)
61 | Oc1c(Cl)c(Cl)c(O)c2ccccc12 | 7.15% (inactive)
62 | CCOC(=O)c1c(-c2ccccc2)c(-c2ccccc2)cn1C | 5.2% (inactive)
63 | C1#CCSCC#CCSC1 | 11.1% (inactive)
64 | COc1cc(CN2CCN(CCO)CC2)c(O)c(CN2CCN(CCO)CC2)c1 | -23.4% (inactive)
65 | Cc1ccncc1.[O]=[Ge].[O]=[Ge].[O]=[Ge].[O]=[Ge].[O]=[Ge].[O]=[Ge][OH].[O]=[Ge][OH] | -42.5% (inactive)

Row | Structure (SMILES) | growth inhibition
66 | N#CCOS(=O)(=O)O | -1.4% (inactive)
67 | CC1=NN(c2cc(S(=O)(=O)O)ccc2Cl)C(=O)C1N=Nc1ccccc1 (stereo not given) | -30.1% (inactive)
68 | CN1NC(=O)CC1c1ccccc1 (stereo not given) | -10.8% (inactive)
69 | C/C(CCc1cnc2ccccc2c1)=N/NC(N)=O | 85.7% (active)
70 | N#Cc1ccc(OCCCCCOc2ccc(C#N)cc2I)c(I)c1 | -8% (inactive)
71 | OC1(c2ccccc2)c2ccccc2Oc2cc(Cl)ccc21 (stereo not given) | 2.8% (inactive)
72 | C=CCOC(=O)c1c(Cl)c(Cl)c(Cl)c(Cl)c1C(=O)O | 29.1% (inactive)
73 | CC1COC(C(=O)O)(c2ccccc2)O1 (stereo not given) | -2.1% (inactive)
74 | CCOC(=O)c1ccc(=O)n2c1[nH]c1ccccc12 | -15.5% (inactive)
75 | CCO/C=N/c1oc(-c2ccccc2)nc1C#N | -4.85% (inactive)
76 | CCCCCCCCCCCCn1[nH]c(C)c(C(=S)SCCCCCCCC)c1=O | -0.9% (inactive)
77 | O=C(Nc1ccc(C(=O)O)cc1)Nc1nccs1 | 18% (inactive)
78 | COC(=O)C(C(=O)C(=O)NC1=C(Cl)C(=O)c2ccccc2C1=O)c1csc(-n2nc(-c3ccccc3)cc2-c2ccccc2)n1 (stereo not given) | -14.4% (inactive)
79 | CCOC(=O)NC(CCl)NC(=O)OCC | -2.05% (inactive)
80 | COCn1cnc2c(ccn2C2OC(CO)C(O)C2O)c1=O (stereo not given) | -8.9% (inactive)
81 | CC(C)=CCNc1nc(Cl)nc2nc[nH]c12 | -59% (inactive)
82 | CCCCC(N)=O | 9.8% (inactive)
83 | O=C1C2C(C(=O)N1c1cccc3ccccc13)C1(Cl)C(Cl)=C(Cl)C2(Cl)C1(Cl)Cl (stereo not given) | 94.6% (active)
84 | COc1ccc(NC(=O)CCC(=O)CC(=O)c2ccc(C)cc2)cc1 | 39.6% (inactive)
85 | Cc1cc(=O)[nH]c(=O)[nH]1 | -16.6% (inactive)
